Reference: publication PMC5540273 (PLoS ONE, 2017)

What follows are molecules tested on TESK1. Conditions: concentration: 1 μM, replicates: in singlicate; n = 1.
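Further: KINOMEscan kinase panel screen.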

Row | Structure (SMILES) | %Inh
1 | CCn1c(-c2nonc2N)nc2c(-c3ccccc3)ncc(OCCCN)c21.O=C(O)C(F)(F)F.O=C(O)C(F)(F)F [GSK260205] | 0%
2 | Cc1ccc(-c2ccc3occ(-c4ccc(S(C)=O)cc4)c3c2)nn1 (stereo not drawn) | 0%
3 | Cn1cc(-c2ccc3c(c2)CCN3C(=O)Cc2cc(F)cc(F)c2F)c2c(N)ncnc21 [GSK2634140] | 22%
4 | COc1ccc(C)c(Nc2ccnc(Nc3ccc(-c4cnc[nH]4)cc3)n2)c1.Cl [GW784041] | 21%
5 | c1ccc(Oc2ccc(Nc3ccnc4cc(-c5ccc(CN6CCCCC6)o5)ccc34)cc2)nc1 [GW567143] | 16%
6 | CN(c1ccc(F)c(NC(=O)c2cccc(OC(C)(C)C#N)c2Cl)c1)c1ccc2nc(NC(=O)C3CC3)sc2n1 | 6%
7 | COc1cc(Nc2nccc(N3CCC(NS(=O)(=O)c4ccc(NC(C)=O)cc4)CC3)n2)cc(OC)c1OC [GSK1379825] | 71%
8 | Cc1ccc(C)c(NC(=O)Nc2ccc(C)c(-c3ccc(C(=O)Nc4ccncc4)cc3)c2)c1 [GSK1398473] | 20%
9 | CCNc1nccc(-c2c(-c3ccc(F)cc3)ncn2C2CCN(C)CC2)n1 | 0%
10 | Cc1ccc(NC(=O)c2cccc(N3CCCCC3)c2)cc1-c1ccc(C(=O)NCC2CC2)cc1 [GSK1917008] | 0%
11 | Cl.Cl.NCC(NC(=O)c1cc(-c2cccnc2)c(-c2ccnc3[nH]ccc23)s1)c1ccccc1 (stereo not drawn) [GSK1323434] | 19%
12 | COc1cccc(-c2nc(-c3ccccc3)[nH]c2-c2ccncc2)c1 [SB-610250] | 22%
